Compound activity as filed in PubChem BioAssay.
D2 antag: HTS Assay for Allosteric Antagonists of the Human D2 Dopamine Receptor: Primary Screen for Antagonists. D(2) dopamine receptor (Homo sapiens), P14416. HEK293 TREx D2 cells, calcium flux, dopamine EC80. inhibition, % at 10 µM. 2% of 340,000 active. AID 485344, 2010; in the data active = inhibition above about 30%; inactive = below that, where a call was filed
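Calcium flux kinetic readout in an inducible HEK293 TREx D2 line plated overnight at 30 C. After 180 s compound exposure, an EC80 dopamine challenge follows with another 180 s kinetic read to detect antagonism.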
D2 PAM-1: Beta-Arrestin HTS for Positive Allosteric Modulators of the Human D2 Dopamine Receptor: Potentiators | D(2) dopamine receptor (Homo sapiens), P14416 | DiscoveRx D2 beta-arrestin cells, luminescence, 90 min; 100% = 57 uM dopamine signal | potentiation, % (concentration not given with the values) | 0.23% of 360,000 active | AID 624464, 2012; in the data active = potentiation above about 50%; inconclusive = mostly about 30% to 49%
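D2 cells co-treated with compound plus 50 nM dopamine (EC20) for 90 min at 37 deg C to detect potentiation. Beta-arrestin recruitment was read as enzyme-fragment luminescence after 1 h at ambient temperature. Full response was set by 57 uM dopamine.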
D2 ag-1: HTS Assay for Allosteric Agonists of the Human D2 Dopamine Receptor: Primary Screen for Agonists; HEK293 T-REx D2 cells, calcium flux agonist mode; 0.53% of 340,000 active; activation, % at 2 µM;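 active = activation over 3 SD above normal in the single-dose calcium agonist read, cut at about 30% in these data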
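HEK293 Trex D2 cells, tetracycline-induced, o/n 30 C 5% CO2; no-wash Ca dye, RT 30–90 min; 10-cycle baseline, 23 nl cpd added, kinetic Ca read 180 s; agonist hits = positive Ca response.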
D2 ag-2: Beta-Arrestin HTS for Positive Allosteric Modulators of the Human D2 Dopamine Receptor: Agonists | D(2) dopamine receptor (Homo sapiens), P14416 | DiscoveRx PathHunter D2 beta-arrestin, luminescence, 90 min; 100% = 57 uM dopamine signal | activation, % (test concentration not listed) | 0.084% of 360,000 active; in the data active = activation above about 40%; inconclusive = between about 15% and that limit
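Agonist mode: compounds alone added to overnight-plated D2 PathHunter cells for 90 min at 37 C, with 57 uM final dopamine (EC100) defining full response. Beta-arrestin recruitment detected by chemiluminescent reagent, read after 1 h at ambient temperature.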
D2 PAM-2: HTS Assay for Positive Allosteric Modulators of the Human D2 Dopamine Receptor: Primary Screen for Potentiators. D(2) dopamine receptor (Homo sapiens), P14416. 0.34% of 340,000 active. potentiation, % at 10 µM. HEK293 T-REx D2, calcium flux, EC20 dopamine potentiation. AID 485347, 2010;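 active = potentiation over 3 SD above the plate norm, cut at about 30% in these data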
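Using a no-wash calcium dye in inducible, force-coupled HEK293 Trex cells expressing D2, we tracked fluorescence each second for 180 s after compound, then for 180 s after EC20 dopamine to detect augmented signalling.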
D3 ag: qHTS of D3 Dopamine Receptor Agonist: D3 Dopamine Receptor B-arrestin Agonist Confirmatory Assay; shares compounds with D2 ag-1; 4% of 2,300 active; Potency, µM (highest dose often 76.9 µM), hits mostly activators; DiscoveRx D3 beta-arrestin cells, luminescence, 90 min; AID 720506, 2013; note: nearly all actives have a fitted effect of over 70% in size
Target sequence (P35462 whole entry, looked up): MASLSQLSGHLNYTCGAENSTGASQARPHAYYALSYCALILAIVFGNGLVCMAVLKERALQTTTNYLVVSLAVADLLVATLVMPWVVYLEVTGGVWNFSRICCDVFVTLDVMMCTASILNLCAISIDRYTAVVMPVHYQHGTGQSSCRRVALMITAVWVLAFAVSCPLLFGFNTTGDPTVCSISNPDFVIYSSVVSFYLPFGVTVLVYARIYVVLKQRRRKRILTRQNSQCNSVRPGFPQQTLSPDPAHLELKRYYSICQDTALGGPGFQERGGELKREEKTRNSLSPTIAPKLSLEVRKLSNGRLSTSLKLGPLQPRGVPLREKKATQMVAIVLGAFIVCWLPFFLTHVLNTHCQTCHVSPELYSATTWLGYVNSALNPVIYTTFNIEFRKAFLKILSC
D2 ag-3: qHTS of D3 Dopamine Receptor Agonist: D2 Dopamine Receptor B-arrestin Agonist Counterscreen; AID 720507, 2013; 5.9% of 2,300 active; DiscoveRx PathHunter D2 beta-arrestin, luminescence, 90 min; response scale: percent relative to full dopamine signal; Potency, µM (doses to about 76.9 µM), hits mostly activators; shares compounds with D2 ag-1; note: nearly all actives have a fitted effect of over 70% in size
Hits are given with their value; n = inactive; u = inconclusive; x = not tested or not shown. This is a sample that favours compounds with a hit; in the whole collection about 2.4% have one here. Unless noted, calls come from the whole dose curve; as a rule, active = well fitted activation curve with a large enough effect; inconclusive = small, poorly fitted or top-dose-only effect; inactive = flat fitted curve, though single readings scatter.

SMILES	D2 antag	D2 PAM-1	D2 ag-1	D2 ag-2	D2 PAM-2	D3 ag	D2 ag-3
Cc1cc(C)c(NC(=O)C2CCCN(S(=O)(=O)c3c(C)noc3C)C2)c(C)c1 (configuration not stated)	x	x	n	x	n	x	x
Cc1cc(NCc2ccc(F)cc2)nc2cc(Cl)ccc12	n	n	n	n	n	n	n
Nc1[nH]c(=O)[nH]c(=O)c1N=Nc1cccc(Cl)c1	n	n	n	n	n	x	x
Nc1nc(CN2CCN(c3ccccc3F)CC2)nc(Nc2ccc3c(c2)OCCO3)n1	54	n	72	u	n	n	u
Cc1ccc(NC2=NCC(=O)N2Cc2cccs2)cc1C	x	n	x	n	x	n	n
NS(=O)(=O)c1ccc(-c2ccc(/C=N/Nc3ccc(C(=O)O)cc3)o2)cc1	n	n	n	u	n	n	n
CC(C)c1cccc(C(C)C)c1OC(=O)[C@H]1OC(c2ccc(Br)cc2)=C[C@@H]1c1ccc(Br)cc1	n	n	n	n	n	n	n
O=C(CN1CCN(c2ccccn2)CC1)NC1CCCC1	n	n	n	n	n	n	n
Cc1cc(Cl)ccc1C(O)c1ncc(-c2ccc(Cl)cc2)[nH]1 (configuration not stated)	x	n	x	n	x	x	x
COc1ccc(Br)cc1/C=C/C(=O)Nc1ccc2ccccc2c1	n	n	n	n	n	x	x
Cc1ccnc(SCCn2c(N3CCN(C)CC3)nc3c2c(=O)[nH]c(=O)n3C)n1	n	x	n	x	n	x	x
O=C(c1ccccc1)[C@@H]1[C@@H](C(=O)c2ccc(F)cc2)[C@@]2(C(=O)Nc3ccccc32)[C@H]2c3ccccc3C=CN12	n	n	56.7	n	n	n	n
CCOc1cc(C(=O)Nc2ccc(S(=O)(=O)N3CCOCC3)cc2)cc(OCC)c1OCC	n	n	n	n	n	x	x
CCOc1ccc(Nc2nc(N)nc(CN3CCN(c4ccccc4F)CC3)n2)cc1	33	n	48	n	n	n	u
Cc1cccc(N(Cc2ccccc2)C(=O)C2CCN(C(=O)c3ccccc3C)CC2)c1	n	n	n	n	n	n	n
O=C(CCS(=O)(=O)c1ccc(Br)cc1)N1CCN(Cc2ccccc2)CC1	n	n	n	n	n	x	x
Cn1ccc(C(=O)Nc2ccc3c(c2)OCCO3)n1	n	n	n	n	n	n	n
Cc1cccc(CSc2nc3cc(C(=O)NC4CCCC4)ccc3c(=O)n2Cc2ccccc2)c1	x	x	n	x	n	x	x
CCc1cccc(CC)c1NC(=O)COC(=O)C1(C)CC1(Cl)Cl (configuration not stated)	n	n	n	n	n	x	x
COc1ccccc1-c1oc2ccccc2c1-c1ccc2cc[nH]c2c1	n	n	n	n	n	n	n
COC(=O)N/N=C1\CCCc2c(C)cc(C)cc21	n	n	n	n	n	x	x
CC(Sc1ncccn1)C(=O)NNC(=O)c1cccc(Cl)c1 (configuration not stated)	x	n	x	n	x	x	x
Cc1ccc(C)c(NS(=O)(=O)c2ccc(-c3ccc(=O)[nH]n3)o2)c1	n	n	44.4	n	n	n	n
Cc1cc(C)nc(/N=C(\N)Nc2cccc(OCc3ccccc3)c2)n1	63	n	77	n	n	n	n
Cn1c(SCC(=O)NCc2cccs2)nnc1-c1ccco1	n	n	n	n	n	x	x
Cc1ccc(S(=O)(=O)CCN2CCN(c3ccccn3)CC2)cc1	n	n	n	n	n	x	x
